Experimental data: PubChem BioAssay (Tox21)
Where “and” joins values, the source holds several entries; their conditions need not be identical. Equal entries are not always repeated. Records with an inconclusive call do not appear. Calls of active or inactive are those of the source. Calls follow the shape of the dose curve; as a rule, active = well fitted curve in the direction sought with a large enough effect in the repeat runs; inconclusive = weak or mixed curves; inactive = no such curve, though single readings can be large; an effect the other way counts as inactive or inconclusive.

These compounds were tested against Cytochrome P450 2C9 (Homo sapiens) (UniProt P11712) (assay: Cytochrome P450 Family 2 Subfamily C Member 9 (CYP2C9) small molecule antagonists: luciferase reporter qHTS assay (AID 1671198)). Settings: P450-Glo CYP2C9 enzyme assay, luciferin luminescence; series mostly up to 115 µM; activity change, negative = inhibition: at the top concentration.
Outline: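 P450-Glo proluciferin substrate with CYP2C9 enzyme; 10 min RT preincubation, then NADPH regeneration 1 h at 37C; luciferin detection reagent 20 min RT, luminescence in relative luminescence units.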
% is scaled to controls: 0 for no effect and ±100 for the full control effect; potency is read from the fitted curve at half-maximal effect.
Also: nearly all actives have a fitted effect of over 50% in size.

Cytochrome P450 2C9 (Homo sapiens), sequence (P11712 whole entry, looked up): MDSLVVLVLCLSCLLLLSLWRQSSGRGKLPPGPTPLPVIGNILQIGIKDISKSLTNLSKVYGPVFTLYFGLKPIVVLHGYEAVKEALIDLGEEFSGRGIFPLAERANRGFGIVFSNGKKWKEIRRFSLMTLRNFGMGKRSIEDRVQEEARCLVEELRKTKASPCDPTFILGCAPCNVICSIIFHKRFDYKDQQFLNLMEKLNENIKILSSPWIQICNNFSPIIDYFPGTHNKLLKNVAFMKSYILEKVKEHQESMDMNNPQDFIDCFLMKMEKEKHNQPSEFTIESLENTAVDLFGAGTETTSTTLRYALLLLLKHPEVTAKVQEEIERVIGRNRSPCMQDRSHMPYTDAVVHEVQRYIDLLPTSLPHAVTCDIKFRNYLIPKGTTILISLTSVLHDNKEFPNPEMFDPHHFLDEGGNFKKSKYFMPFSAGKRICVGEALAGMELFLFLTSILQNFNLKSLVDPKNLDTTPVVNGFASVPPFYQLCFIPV

Compound	activity change, negative = inhibition	Potency
COC(C)(C)OC	-0.0848% (inactive)	
CCC(Cl)CC(Cl)C(Cl)C(Cl)C(Cl)C(C)Cl (stereo not given)		1.38 µM (active)
CCc1ccc(C)cc1	7.61% (inactive)	
CO[C@@H]1[C@@H](OC)[C@H](C)[C@@](O)(CC(=O)O)O[C@H]1[C@H](C)[C@H]1O[C@@]2(CC[C@@](C)([C@H]3CC[C@@](C)([C@@H]4O[C@@H]([C@H]5O[C@](C)(O)[C@H](C)C[C@@H]5C)C[C@@H]4OC4C[C@H](OC)[C@@H](OC)[C@H](C)O4)O3)O2)C[C@H](O)[C@H]1C (stereo not given in full)	-17% [at 53 µM] (inactive)	
O=P(O)(O)Oc1ccccc1	-9.99% (inactive)	
CCCCCCCC(=O)Oc1c(Br)cc(C#N)cc1Br		39.8 µM (active)
CCCc1nc2c(C)cc(-c3nc4ccccc4n3C)cc2n1Cc1ccc(-c2ccccc2C(=O)O)cc1		7.76 µM (active)
Oc1ccc2c(c1)Cc1ccccc1-2		35.6 µM (active)
C=C(C)c1ccccc1	-12.9% (inactive)	
CC(=O)c1ccc[nH]1	-17.2% (inactive)	
CC(C)(O)c1coc(S(=O)(=O)NC(=O)Nc2c3c(cc4c2CCC4)CCC3)c1		25.2 µM (active)
CC1CCCO1 (stereo not given)	-5.82% (inactive)	
Cc1cccc2sc(N)nc12	-19.2% (inactive)	
Cc1c[nH]c2ccccc12	24.6% [at 53 µM] (inactive)	
O=C(c1ccccc1)C1CCC1	-7.62% (inactive)	
COc1ccc2nc(S(=O)Cc3ncc(C)c(OC)c3C)[nH]c2c1 (stereo not given)		31.3 µM (active) and 13.8 µM (active)
O=C1OC(=O)c2c(Br)c(Br)c(Br)c(Br)c21	5.29% (inactive)	
O=C(CCS)OCC(COC(=O)CCS)(COC(=O)CCS)COC(=O)CCS		15.9 µM (active)
O=C(O)CCCc1c[nH]c2ccccc12	0.842% (inactive)	
CCCCCc1ccco1		26 µM (active)
CCCCCCCCCCCC(=O)OCC(O)CO (stereo not given)		39.9 µM (active)
CCN(CC)CCNC(=O)c1cc(Cl)c(N)cc1OC	-16.8% [at 53 µM] (inactive)	

These compounds were tested against Cytochrome P450 1A2 (Homo sapiens) (UniProt P05177) (assay: Cytochrome P450 Family 1 Subfamily A Member 2 (CYP1A2) small molecule antagonists: luciferase reporter qHTS assay (AID 1671199)). Settings: P450-Glo CYP1A2 enzyme, luciferin luminescence, 1 h; series mostly up to 115 µM; activity change, negative = inhibition: at the top concentration.
Outline: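 P450-Glo CYP1A2, 1536-well qHTS: enzyme/proluciferin substrate + cpd (DMSO), 10 min RT; NADPH regen, 1 h RT; detection reagent, 20 min; luminescence, RLU.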

Cytochrome P450 1A2 (Homo sapiens), sequence (P05177 whole entry, looked up): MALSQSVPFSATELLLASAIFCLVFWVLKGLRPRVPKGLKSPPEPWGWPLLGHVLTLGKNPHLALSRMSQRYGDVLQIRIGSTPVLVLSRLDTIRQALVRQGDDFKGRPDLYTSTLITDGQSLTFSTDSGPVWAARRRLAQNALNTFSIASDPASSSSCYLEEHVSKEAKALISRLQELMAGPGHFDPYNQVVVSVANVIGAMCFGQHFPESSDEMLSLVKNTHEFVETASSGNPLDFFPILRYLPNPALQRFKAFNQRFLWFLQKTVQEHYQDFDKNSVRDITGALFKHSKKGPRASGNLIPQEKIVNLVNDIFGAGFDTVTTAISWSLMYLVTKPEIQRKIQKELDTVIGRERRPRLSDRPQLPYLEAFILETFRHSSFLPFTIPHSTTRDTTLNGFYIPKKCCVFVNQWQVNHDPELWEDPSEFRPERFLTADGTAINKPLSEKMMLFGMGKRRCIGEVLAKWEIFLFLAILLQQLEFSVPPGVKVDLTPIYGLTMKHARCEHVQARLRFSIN

Compound	activity change, negative = inhibition	Potency
COc1ccc(C2C(=O)c3ccccc3C2=O)cc1	-0.411% [at 53 µM] (inactive)	
O=C(O)c1cccc(Oc2ccccc2)c1	-3.68% (inactive)	
COc1cc(C(C)=O)ccc1OCCCN1CCC(c2noc3cc(F)ccc23)CC1	-7.77% [at 53 µM] (inactive)	
CCc1ccc(C)cc1	-11.6% (inactive)	
CO[C@@H]1[C@@H](OC)[C@H](C)[C@@](O)(CC(=O)O)O[C@H]1[C@H](C)[C@H]1O[C@@]2(CC[C@@](C)([C@H]3CC[C@@](C)([C@@H]4O[C@@H]([C@H]5O[C@](C)(O)[C@H](C)C[C@@H]5C)C[C@@H]4OC4C[C@H](OC)[C@@H](OC)[C@H](C)O4)O3)O2)C[C@H](O)[C@H]1C (stereo not given in full)	18.4% [at 53 µM] (inactive)	
Cc1ccc2nc(N)[nH]c(=O)c2c1Sc1ccncc1		2.88 µM (active)
CCOC(=O)N1CCC(Nc2ccc(Cl)cc2N)CC1	-4.1% [at 53 µM] (inactive)	
O=P(O)(O)Oc1ccccc1	-14.6% (inactive)	
CCCCCCCC(=O)Oc1c(Br)cc(C#N)cc1Br		12.6 µM (active)
CCC(C)(C)C(=O)O	-9.26% (inactive)	
CCCc1nc2c(C)cc(-c3nc4ccccc4n3C)cc2n1Cc1ccc(-c2ccccc2C(=O)O)cc1	13.1% [at 53 µM] (inactive)	
Oc1ccc2c(c1)Cc1ccccc1-2		3.56 µM (active)
CCN(CC)c1ccc(C(=C2C=CC(=[N+](CC)CC)C=C2)c2ccc(S(=O)(=O)O)cc2S(=O)(=O)[O-])cc1		10 µM (active)
CC(C)(O)c1coc(S(=O)(=O)NC(=O)Nc2c3c(cc4c2CCC4)CCC3)c1		17.8 µM (active)
Cc1cccc2sc(N)nc12		18.1 µM (active)
O=C(O)CCC(=O)OC[C@@H](NC(=O)C(Cl)Cl)[C@H](O)c1ccc([N+](=O)[O-])cc1	12.6% [at 53 µM] (inactive)	
NC(=O)CCCCC(N)=O	-7.27% (inactive)	
Cc1c[nH]c2ccccc12		14.4 µM (active)
CC(C)CC(O)CC(C)C	-17.6% (inactive)	
CC(CN(CCN(CC(C)OCCO)CC(C)OCCO)CC(C)OCCO)OCCO (stereo not given)	-23.2% (inactive)	
O=C(c1ccccc1)C1CCC1	-24.5% (inactive)	
COc1ccc2nc(S(=O)Cc3ncc(C)c(OC)c3C)[nH]c2c1 (stereo not given)		8.83 µM (active) and 15.5 µM (active)
CC(C)N(C)C	-27.1% (inactive)	
O=C1OC(=O)c2c(Br)c(Br)c(Br)c(Br)c21	-16.9% (inactive)	
O=C(CCS)OCC(COC(=O)CCS)(COC(=O)CCS)COC(=O)CCS	-12% (inactive)	
O=C(O)CCCc1c[nH]c2ccccc12	-12.7% (inactive)	
CCCCCc1ccco1		36.8 µM (active)
CCN(CC)CCNC(=O)c1cc(Cl)c(N)cc1OC	-11.1% [at 53 µM] (inactive)	

These compounds were tested against Voltage-gated inwardly rectifying potassium channel KCNH2 (Homo sapiens) (UniProt Q12809) (assay: Human Ether-a-go-go-Related Gene (hERG) channel small molecule antagonists: fluorescence cell-based qHTS assay (AID 1671200;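 as to activity change, negative = inhibition: hERG-expressing U2OS cells given a thallium stimulus after FluxOR II dye loading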)). Settings: hERG-U2OS cells, FluxOR thallium flux fluorescence; series mostly up to 76.8 µM; activity change, negative = inhibition: at the top concentration.
Outline: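 Fluorescence at 540 nm emission (480 nm excitation) was recorded kinetically for 2 min at 1-second intervals once the thallium-containing stimulus reached cells previously loaded with FluxOR II dye.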

Voltage-gated inwardly rectifying potassium channel KCNH2 (Homo sapiens), sequence (Q12809 whole entry, looked up): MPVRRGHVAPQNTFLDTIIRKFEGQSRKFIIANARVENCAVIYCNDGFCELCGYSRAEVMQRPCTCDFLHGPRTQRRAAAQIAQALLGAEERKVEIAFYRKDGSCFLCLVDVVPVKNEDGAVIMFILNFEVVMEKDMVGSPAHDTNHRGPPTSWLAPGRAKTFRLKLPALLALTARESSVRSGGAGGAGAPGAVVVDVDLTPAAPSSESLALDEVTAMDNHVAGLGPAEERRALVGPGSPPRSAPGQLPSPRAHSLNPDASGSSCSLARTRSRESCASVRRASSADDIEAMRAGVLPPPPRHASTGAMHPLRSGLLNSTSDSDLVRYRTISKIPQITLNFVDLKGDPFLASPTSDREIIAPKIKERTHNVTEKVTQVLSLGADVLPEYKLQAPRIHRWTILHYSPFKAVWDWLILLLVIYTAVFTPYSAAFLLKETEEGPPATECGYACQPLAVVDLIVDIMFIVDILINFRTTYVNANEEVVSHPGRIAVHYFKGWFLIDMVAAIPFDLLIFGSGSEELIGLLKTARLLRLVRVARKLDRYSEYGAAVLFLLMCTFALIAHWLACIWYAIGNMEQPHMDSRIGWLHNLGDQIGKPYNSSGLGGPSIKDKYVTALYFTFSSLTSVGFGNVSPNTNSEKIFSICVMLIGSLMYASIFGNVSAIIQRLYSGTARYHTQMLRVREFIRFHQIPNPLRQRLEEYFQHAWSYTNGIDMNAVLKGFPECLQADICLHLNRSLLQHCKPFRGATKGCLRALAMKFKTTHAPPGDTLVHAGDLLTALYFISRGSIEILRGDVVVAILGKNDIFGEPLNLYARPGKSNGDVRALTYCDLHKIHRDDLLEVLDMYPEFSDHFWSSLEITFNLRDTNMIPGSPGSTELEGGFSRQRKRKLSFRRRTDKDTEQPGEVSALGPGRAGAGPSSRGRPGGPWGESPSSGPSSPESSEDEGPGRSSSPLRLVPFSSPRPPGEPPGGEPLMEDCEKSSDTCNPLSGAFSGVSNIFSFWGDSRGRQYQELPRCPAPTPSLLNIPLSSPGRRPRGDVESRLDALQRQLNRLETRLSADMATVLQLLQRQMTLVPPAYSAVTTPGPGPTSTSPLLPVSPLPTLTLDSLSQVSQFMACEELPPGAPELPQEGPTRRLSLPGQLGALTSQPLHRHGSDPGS

Compound	activity change, negative = inhibition	Potency
COC(C)(C)OC	0.894% (inactive)	
COc1ccc(C2C(=O)c3ccccc3C2=O)cc1	0.98% [at 35.3 µM] (inactive)	
O=C(O)c1cccc(Oc2ccccc2)c1	-0.946% (inactive)	
COc1cc(C(C)=O)ccc1OCCCN1CCC(c2noc3cc(F)ccc23)CC1		1.07 µM (active)
CCc1ccc(C)cc1	0.0213% (inactive)	
CO[C@@H]1[C@@H](OC)[C@H](C)[C@@](O)(CC(=O)O)O[C@H]1[C@H](C)[C@H]1O[C@@]2(CC[C@@](C)([C@H]3CC[C@@](C)([C@@H]4O[C@@H]([C@H]5O[C@](C)(O)[C@H](C)C[C@@H]5C)C[C@@H]4OC4C[C@H](OC)[C@@H](OC)[C@H](C)O4)O3)O2)C[C@H](O)[C@H]1C (stereo not given in full)	25.8% [at 35.3 µM] (inactive)	
Cc1ccc2nc(N)[nH]c(=O)c2c1Sc1ccncc1	3.27% [at 35.3 µM] (inactive)	
CCOC(=O)N1CCC(Nc2ccc(Cl)cc2N)CC1	-0.859% [at 35.3 µM] (inactive)	
O=P(O)(O)Oc1ccccc1	0.329% (inactive)	
CCC(C)(C)C(=O)O	0.857% (inactive)	
CCCc1nc2c(C)cc(-c3nc4ccccc4n3C)cc2n1Cc1ccc(-c2ccccc2C(=O)O)cc1	-36.3% [at 35.3 µM] (inactive)	
Oc1ccc2c(c1)Cc1ccccc1-2	1.74% (inactive)	
CCN(CC)c1ccc(C(=C2C=CC(=[N+](CC)CC)C=C2)c2ccc(S(=O)(=O)O)cc2S(=O)(=O)[O-])cc1	-7.46% (inactive)	
O=C(O)CN1C(=O)c2cccc3cccc(c23)C1=O	2.45% [at 35.3 µM] (inactive)	
C=C(C)c1ccccc1	3.21% (inactive)	
CC(=O)c1ccc[nH]1	0.77% (inactive)	
CC(C)(O)c1coc(S(=O)(=O)NC(=O)Nc2c3c(cc4c2CCC4)CCC3)c1	-2.65% (inactive)	
CCOc1ncc(F)c(=O)[nH]1	2.26% [at 35.3 µM] (inactive)	

Compound	activity change, negative = inhibition	Potency
CC1CCCO1 (stereo not given)	6.04% (inactive)	
Cc1cccc2sc(N)nc12	3.82% (inactive)	
NC(=O)c1ccccc1[N+](=O)[O-]	2.86% (inactive)	
O=C(O)CCC(=O)OC[C@@H](NC(=O)C(Cl)Cl)[C@H](O)c1ccc([N+](=O)[O-])cc1	-0.822% [at 35.3 µM] (inactive)	
NC(=O)CCCCC(N)=O	-6.11% (inactive)	
Cc1c[nH]c2ccccc12	1.35% [at 35.3 µM] (inactive)	
CC(C)CC(O)CC(C)C	3.74% (inactive)	
CC(CN(CCN(CC(C)OCCO)CC(C)OCCO)CC(C)OCCO)OCCO (stereo not given)	0.108% (inactive)	
O=C(c1ccccc1)C1CCC1	-1.04% (inactive)	
COc1ccc2nc(S(=O)Cc3ncc(C)c(OC)c3C)[nH]c2c1 (stereo not given)		inactive
CC(C)N(C)C	-0.43% (inactive)	
O=C1OC(=O)c2c(Br)c(Br)c(Br)c(Br)c21	0.0077% (inactive)	
O=C(CCS)OCC(COC(=O)CCS)(COC(=O)CCS)COC(=O)CCS		38.9 µM (active)
O=C(O)CCCc1c[nH]c2ccccc12	-0.0828% (inactive)	
CCCCCc1ccco1	-16.9% [at 35.3 µM] (inactive)	
CCCCCCCCCCCC(=O)OCC(O)CO (stereo not given)	-5.93% (inactive)	
CCN(CC)CCNC(=O)c1cc(Cl)c(N)cc1OC	-7.52% [at 35.3 µM] (inactive)	
